Screening results as filed in PubChem BioAssay.
Vif imaging – inhibitors of HIV Vif; inhibition, % at 7.49 µM; HEK293T cells, Vif self-association by quenched fluorescence, imaging, 24 h; hit rate 0.35% among 340,000; AID 602346; in the data active = inhibition above about 50%, passing the limit was not always enough; inconclusive = no clear call, values can overlap the other calls; inactive = below about 31%
PvdQ inh – blocks Pseudomonas aeruginosa PvdQ acylase activity. purified PvdQ acylase, fluorescence plate reader. inhibition, % at 10 µM. hit rate 0.063% among 340,000. AID 488965; in the data active = inhibition above about 30%, passing the limit was not always enough; inconclusive = no clear call, values can overlap the other calls;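 also: 0% = vehicle neutral wells and 100% = reference inhibitor wells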
MITF TRPM1 HTS – MITF TRPM1 promoter activation in melanoma cells | AID 588334 | hit rate 0.75% among 300,000 | activation, % at 12.5 µM | SK-MEL-5 TRPM1-promoter luciferase, 24 h; % of positive control, neutral wells = 0;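 active = mean activation of at least 80% with every replicate also reaching 80%; inconclusive = mean reaches 80% but some replicate falls short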;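 also: 0% = neutral control wells and 100% = parthenolide positive control wells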
esBAF inh – SWI/SNF esBAF complex inhibition. reporter increase, % at 12.5 µM. mouse ES cells, Bmi1-luciferase knock-in reporter, 24 h; 100% = twice the neutral-well signal. hit rate 2% among 350,000. AID 602393; in the data active = activation above about 40%; inconclusive = no clear call, values can overlap the other calls;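 also: 0% = median of the plate's neutral control wells and 100% = double that signal; a rise in the Bmi1 reporter signal indicates esBAF inhibition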
N-glyco inh – N-linked glycosylation inhibition; D54 ERlucT glycosylation luciferase reporter, 24 h; percent of 100 nM tunicamycin response; reporter increase, % at 12.5 µM; hit rate 0.23% among 360,000; AID 588692;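 active = mean luciferase reporter signal, scaled so untreated is 0 and the glycosylation-blocking control 100, at or above a set limit in every replicate; inconclusive = mean reaches the limit but not every replicate does; inactive = mean below the limit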;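 also: luciferase carries N-glycosylation sites so blocking glycosylation raises the light; 0% = median of neutral control wells and 100% = median of 100 nM tunicamycin wells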
Wnt act – Wnt/beta-catenin pathway activation; hit rate 1.2% among 300,000; Wnt/beta-catenin reporter cell assay, activator, plate reader; activation, % at 9.35 µM; in the data active = activation above about 30%, passing the limit was not always enough; inconclusive = no clear call, values can overlap the other calls;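 also: 0% = neutral control wells and 100% = positive control wells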
* hit, by the source's call; ? = inconclusive; . = no result shown. Compounds with a hit are over-represented: about 2.9% of the library has one in this group of screens.

SMILES	Vif imaging	PvdQ inh	MITF TRPM1 HTS	esBAF inh	N-glyco inh	Wnt act
Clc1cccc(CNc2ccn3nc(-c4cccs4)cc3n2)c1	0	.	.	59*	0	49*
Cc1ccc(OC(=O)c2cccc(S(=O)(=O)N3CCCC3)c2)c(-n2nc3ccccc3n2)c1	-2	-2	99*	.	-5	104*
Cc1ccc2nc(NC(=O)CS(=O)(=O)Cc3ccccc3)sc2c1	-4	-4	16	6	-2	40*
CCOc1ccccc1NC(=O)c1cc2ccccc2oc1=O	1	7	0	20	-1	-1
Cn1nnc(NC(=O)c2ccc3ccccc3c2)n1	5	4	31	6	1	.
Cc1ccccc1OCCCn1c(=O)sc2ccccc21	5	-17	72	54*	-4	.
CCC(=O)Nc1cc(C(=O)OCC(=O)c2ccccc2)ccc1C	7	4	77	.	-4	35*
CN(C)S(=O)(=O)N1CCCN(S(=O)(=O)N(C)C)CC1	66*	-5	.	-8	2	.
CN1c2ccc(Br)cc2[C@H]2[C@H](CCN2C(=O)c2cccc(F)c2)[C@@H]1CO	.	.	.	-6	.	.
Cc1ccc2nc(-c3ccc(NC(=O)CNC4CC4)cc3)sc2c1	6	3	54	.	-10	6
O=C(Nc1ccccn1)c1ccc(C(=O)Nc2ccccn2)cc1	-1	-13	.	28	-1	.
COc1ccc(OCc2cc(C(=O)NCC(C)Oc3cccnc3)no2)c(Cl)c1 (stereo not drawn)	-8	-21	23	70*	0	5
Cc1ccc(/C=C2\SC(N3CCCC3)=NC2=O)cc1	.	.	.	.	.	7
C[C@@H]1CN([C@H](C)CO)C(=O)c2cc(NC(=O)c3ccncc3)ccc2O[C@H]1CN(C)Cc1ccc2c(c1)OCO2	.	.	.	-5	.	.
Cc1nn(CC(C)C)c(Cl)c1C(=O)N(c1ccc(Cl)cc1F)S(C)(=O)=O	-6	8	-4	-3	26*	-4
CC(=O)Nc1cccc(-c2csc(Nc3ncccn3)n2)c1	.	.	.	.	.	44*
O=c1nc(/C=C/c2ccc(O)c(O)c2)oc2ccccc12	-15	-1	82*	-11	-2	.
CC(=Nc1ccccc1C)C1=C(O)CSC1=O	3	3	0	-6	0	-1
CC(C)NC(=O)Nc1ccc2c(c1)C(=O)N([C@H](C)CO)C[C@H](C)[C@@H](CN(C)S(=O)(=O)c1cccs1)OCCCC[C@@H](C)O2	.	.	.	-3	.	.
CC[C@]12c3[nH]c4cc(CCC(=O)N(C)C)ccc4c3CCN1C(=O)[C@@H](CC(=O)NC/C=C(\C)CCC=C(C)C)C[C@@H]2C(=O)N1CCN(C(=O)c2ccco2)CC1	6	-16	-51	-31	31*	.
CN(C)c1ccc(/C=C2\CCCc3c2nc2ccccc2c3C(=O)O)cc1	0	4	70	59*	1	18
COc1ccc(-c2cc(OC)c3ccccc3n2)cc1	-3	-4	-4	.	2	.
O=C(CCCN1C(=O)/C(=C\c2cccc(Br)c2)SC1=S)Nc1ccc(C(=O)O)cc1	77*	.	.	4	-1	0
Cc1ccc(C(=O)NCCn2ccc3ccccc32)cc1[N+](=O)[O-]	4	2	16	.	-2	0
COC(=O)C1CCN(C(=O)c2ccc3nc(-c4cccc(OC)c4)oc3c2)CC1	1	-13	-1	.	-4	32*
SMILES	Vif imaging	PvdQ inh	MITF TRPM1 HTS	esBAF inh	N-glyco inh	Wnt act
Cc1ccc(C(=O)Cn2nnc3ccccc32)cc1C	11	-7	110*	12	-7	47*
COc1cccc(NC(=S)Nc2cccc3ccccc23)c1	-6	3	15	55*	-2	12
CCN1C(=O)CC(C(C)C)N(C2CCCC2)c2nc(Nc3ccc(C(=O)NC4CCN(C)CC4)cc3OC)ncc21 (stereo not drawn)	13	0	-82	-1	18	.
Cc1ccc(N/C=C(/C#N)c2ccsc2)cc1	1	0	38	68*	-1	.
N#Cc1cc2c(nc1SCc1ccncc1)CCC2	.	-12	36	44*	2	19
CO[C@@H]1CN(C)C(=O)c2ccc(NC(=O)C3CC3)cc2OC[C@H](C)N(CC2CC2)C[C@@H]1C	.	.	.	-1	.	.
CCCc1cn(CC[C@@H]2CC[C@H](NC(=O)C3CCCCC3)[C@@H](CO)O2)nn1	.	.	.	-10	.	.
CCOc1ccc(NC(=O)c2ccccc2CO)cc1	.	13	45	?	0	.
Cc1nc2ccc(NC(=O)Cc3cccc(F)c3)cc2s1	12	-13	-4	.	-1	0
CCCNC(=O)[C@@H]1[C@@H](CO)[C@@H]2Cn3c(cccc3=O)[C@H]1N2Cc1cccc(Cl)c1	.	.	.	-1	.	.
Cc1c(C(=O)Nc2ccccc2)sc2nc(-c3ccccc3)cn12	-5	-6	27	?	0	58*
Cc1ccc(C(=O)Nc2nc3ccccc3[nH]2)cc1	-5	-13	-72	-77	-18	-5
CCc1ccc(NCc2nc3ccccc3c(=O)[nH]2)cc1	1	7	21	3	-4	35*
CCOc1ccc(NC(=O)c2ccccc2-c2ccccc2C(=O)O)cc1	-4	-8	85*	27	0	13
COc1ccc(-c2ccc([C@H]3[C@H](C#N)N(C(=O)C4CCC4)[C@H]3CO)cc2)cc1	.	.	.	7	.	.
C[C@H]1CN([C@@H](C)CO)C(=O)c2cc(-c3cccc(F)c3)cnc2O[C@H]1CN(C)Cc1cccnc1	.	.	.	-3	.	.
C[C@@H]1CN([C@H](C)CO)C(=O)Cc2cc(NS(C)(=O)=O)ccc2O[C@@H]1CN(C)S(=O)(=O)c1cn(C)cn1	.	.	.	6	.	.
COc1cccc(-c2nnc(NC(=O)c3ccco3)s2)c1	0	3	58	12	-3	35*
CCOC(=O)c1ccc(N=NN(C)C)cc1	-3	-9	99*	.	0	1
O=c1cc(-c2ccc(O)cc2)oc2ccc(O)cc12	-4	-2	78	37	5	56*
CN(C)CCCNC(=O)C[C@H]1CC[C@@H]2[C@@H](COc3ccc(NC(=O)c4cccc(F)c4)cc3C(=O)N2C)O1	.	.	.	3	.	.
Cc1cc(C(=O)O)ccc1N/C=C1\CCCC(C)C1=O (stereo not drawn)	-1	3	-5	64*	-11	13
CC(=O)c1ccc2c(c1)Cc1cc(C(C)=O)ccc1-2	-9	9	93*	.	-1	46*
C[C@H]1CN([C@@H](C)CO)C(=O)c2cc(NS(=O)(=O)c3ccc(F)cc3)ccc2O[C@H]1CN(C)C	.	.	.	-1	.	.
CN1CCN(C(=O)C[C@H]2C=C[C@H](NC(=O)c3ccc4c(c3)OCO4)[C@H](CO)O2)CC1	.	.	.	2	.	.
C[C@@H]1CCCCO[C@H](CN(C)C(=O)Nc2ccc(F)cc2)[C@@H](C)CN([C@@H](C)CO)C(=O)c2cc(NS(=O)(=O)c3ccc(F)cc3)ccc2O1	.	.	.	5	.	.
CCCc1cc(C(=O)Nc2cccc(Cl)c2)no1	2	-5	.	54*	-1	47*
